Assay results published in PubChem BioAssay (NCATS).
“And” between values parts separate entries of the source, which are not always exact repeats. Equal values may be shown once. Results filed as inconclusive are left out. The source made the active and inactive calls. Unless noted, calls follow the shape of the dose curve; as a rule, active = well fitted curve in the direction sought with a large enough effect; inconclusive = small, poorly fitted or top-dose-only effect, or another doubt; inactive = no such curve, though single readings can be large; an effect the other way counts as inactive or inconclusive.

What was measured:
[1] = Cellular Toxicity (caspase-3) SHSY5Y (AID 657)
How it was run: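 Cells plated and incubated 5 h at 37 °C, dosed over a concentration range, incubated 16 h, then given Caspase-Glo 3/7 reagent for 1 h at room temperature before luminescence reading. Staurosporine (10 uM) defined full stimulation.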

[2] = Cellular Toxicity (caspase-3) BJ (AID 658)
How it was run: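 Readout: Caspase-Glo 3/7 luminescence increase in BJ cells after 16 hr treatment at 37 °C. Staurosporine and tamoxifen served as positive controls; AC50 values came from Hill modelling of data normalized to DMSO and 10 uM staurosporine.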

[3] = Cellular Toxicity (caspase-3) MRC-5 (AID 659)
How it was run: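 Concentration-dependent caspase 3/7 activation is measured in human normal lung fibroblasts (MRC-5) following 16-hour treatment. AC50 values come from standard Hill-equation modeling of luminescence normalized to DMSO and 10 uM staurosporine.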

[4] = Cellular Toxicity (caspase-3) Mesangial (AID 660);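 also: combined caspase 3 and 7 activity read by Caspase-Glo luminescence; cells exposed to compound for 16 h before the caspase read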
How it was run: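 Concentration-response qHTS: compound-induced rise in caspase 3/7 luminescence in human mesangial cells after 16 h, normalized to DMSO and 100 uM tamoxifen controls.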

[5] = Cellular Toxicity (caspase-3) SK-N-SH (AID 661)
How it was run: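 Caspase 3/7 activation is measured as a luminescence increase from aminoluciferin released by substrate cleavage in SK-N-SH cells after 16 hr compound treatment; values are AC50 from concentration-response curves.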

[6] = Cellular Toxicity (caspase-3) H-4-II-E (AID 663);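 also: 0% = DMSO basal and 100% = 100 µM tamoxifen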
How it was run: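 Apoptosis induction is scored as increased luminescence from caspase 3/7 substrate cleavage in rat hepatoma H-4-II-E cells exposed to compound for 16 hr. Activity is scaled between DMSO and 100 uM tamoxifen.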

[7] = Cellular Toxicity (caspase-3) N2a (AID 665); conditions: N2a cells, luminescence, normalized: DMSO 0%, 10 µM staurosporine 100%; at 92.2 µM (top of the series);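 also: compound exposure lasted 16 h at 37 °C before readout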
How it was run: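 Plated mouse neuroblastoma N2a cells received titrated compounds for 16 h in complete medium. Caspase activity was then detected with a peptide-aminoluciferin luminescent reagent.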

[8] = MultiTox-Fluor Cytotoxicity Assay - LYMP1-001 - Dead Cells (AID 946)
How it was run: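 Seed 2500 LYMP1-001 cells/well, incubate 5 hr at 37 C; add compound, 16 hr at 37 C; add MultiTox-Fluor reagent, 60 min RT; read dead-cell fluorescence Ex/Em=485/520. Normalize to DMSO and 15 uM tetraoctylammonium bromide.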

[9] = Cell Viability - LYMP1-002 - Assay at 16 hr (AID 948);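 also: 0% = DMSO alone and full effect = 92 µM tetraoctylammonium bromide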
How it was run: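 Acute cytotoxicity is scored as a concentration-dependent fall in intracellular ATP in a human lymphoblastoid line (LYMP1-002) after 16 hr compound exposure at 37 C, measured by luciferase luminescence.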

[10] = MultiTox-Fluor Cytotoxicity Assay - LYMP1-003 - Dead Cells (AID 961); also: nearly all actives have a fitted effect of over 70% in size
How it was run: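 LYMP1-003 lymphoblastoid, 2500 cells/well, 5 hr settle then 16 hr cpd at 37 C; MultiTox-Fluor reagent 60 min RT; Ex/Em 485/520 dead-cell signal; norm. DMSO = 0%, 15 uM tetraoctylammonium bromide = 100%; Hill AC50.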

[11] = Cell Viability - LYMP1-003 - Assay at 24 hr (AID 963);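 also: plate controls were DMSO only for no effect and tetraoctylammonium bromide positive control for full effect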
How it was run: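 Acute toxicity in LYMP1-003 lymphoblastoid cells: 24 hr compound treatment at 37 C, ATP measured with CellTiter-Glo after 30 min at room temperature. AC50 derived by fitting the Hill equation to qHTS titrations.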

[12] = Cell Viability - LYMP2-003 (AID 965);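 also: cells exposed to compounds for 24 h before reading; 0% = DMSO only and full effect = 92 µM tetraoctylammonium bromide; nearly all actives have a fitted effect of over 50% in size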
How it was run: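 Acute cytotoxicity is scored as a concentration-dependent drop in intracellular ATP, measured by luciferase luminescence in human lymphoblastoid cells treated for 24 hours at 37 C. AC50 values derive from Hill-equation modelling.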

[13] = Cell Viability - LYMP2-015 (AID 971);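 also: cells exposed to compound for 24 h; 0% = DMSO only and full effect = 92 µM tetraoctylammonium bromide; nearly all actives have a fitted effect of over 55% in size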
How it was run: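 Acute toxicity was scored as a concentration-dependent drop in intracellular ATP in lymphoblastoid cells after 24 hr compound exposure in complete medium. Detection used CellTiter-Glo luciferase luminescence.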

[14] = Cell Viability - LYMP2-025 (AID 976);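 also: cells exposed to compound for 24 h at 37 °C; plate controls were DMSO only for no effect and tetraoctylammonium bromide control for full effect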
How it was run: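 In qHTS format, LYMP2-025 lymphoblastoid cells in complete culture medium received compound for 24 hr; ATP-based CellTiter-Glo signal gave viability, with AC50 derived by Hill equation.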

[15] = Cell Viability - LYMP2-006 (AID 978);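 also: cells exposed to compound for 24 hours; % is scaled to controls: 0 for no effect and ±100 for the full control effect; nearly all actives have a fitted effect of over 60% in size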
How it was run: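 Concentration-dependent loss of intracellular ATP in a human lymphoblastoid line after 24 hr treatment at 37 C was measured by CellTiter-Glo luminescence, with AC50 values obtained from standard Hill-equation modelling.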

[16] = Cell Viability - LYMP2-007 (AID 979);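 also: cells exposed to compound for 24 h before reading; 0% = DMSO only and the negative end = 92 µM tetraoctylammonium bromide; nearly all actives have a fitted effect of over 60% in size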
How it was run: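 Acute toxicity is scored as a concentration-dependent fall in intracellular ATP in human lymphoblastoid cells treated 24 hr at 37 C, measured by luciferase luminescence; Hill-equation modelling yields AC50.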

[17] = Cell Viability - LYMP2-008 (AID 980);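 also: cells exposed to compound for 24 h at 37 °C; % is scaled to controls: 0 for no effect and ±100 for the full control effect; nearly all actives have a fitted effect of over 60% in size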
How it was run: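 Acute cytotoxicity is scored as concentration-dependent loss of cellular ATP in a human lymphoblastoid line after 24 hr treatment at 37 C. ATP is quantified by luciferase luminescence.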

[18] = Cell Viability - LYMP2-014 (AID 983);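 also: cells exposed to compound for 24 h at 37 °C; plate controls were DMSO only for no effect and 92 µM tetraoctylammonium bromide for full effect; nearly all actives have a fitted effect of over 50% in size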
How it was run: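 Decrease in intracellular ATP after 24 hr treatment at 37 C, measured by luciferase luminescence, indicated cytotoxicity. Concentration-response data were fitted with the standard Hill equation to give AC50.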

[19] = Cell Viability - LYMP1-002 - Assay at 24 hr (AID 993); also: % is scaled to controls: 0 for no effect and ±100 for the full control effect
How it was run: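 qHTS, LYMP1-002 lymphoblastoid, 24 h cpd, 37 C, CellTiter-Glo ATP luminescence; AC50 via Hill eq.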

[20] = qHTS assay for small molecule agonists of the antioxidant response element (ARE) signaling pathway measured by Nrf2-dependant transcriptional activity (AID 720636; active = well fitted curve in the direction sought with a large enough effect in the repeat runs; an effect the other way counts as inactive or inconclusive;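 also: HepG2 cells with an ARE-driven luciferase reporter; % of control where 0% means no effect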)
How it was run: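 We exposed ARE-luc HepG2 cells, seeded in assay medium with 1% dialyzed FBS and allowed 6 hr to adhere, to test compounds overnight (16 hr, 37 C) before measuring luciferase with ONE-Glo.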

Cc1cccc(C#N)c1
inactive: outcome [1] | outcome [2] | outcome [3] | outcome [4] | outcome [5] | outcome [6] | caspase-3 activation [7] -2.05% | Potency [8] | Potency [9] | Potency [10] | Potency [11] | Potency [12] | Potency [13] | Potency [14] | Potency [15] | Potency [16] | Potency [17] | Potency [18] | Potency [19] | outcome [20]

CCCCOCCOP(=O)(OCCOCCCC)OCCOCCCC
inactive: outcome [1] | outcome [2] | outcome [3] | outcome [4] | outcome [5] | outcome [6] | caspase-3 activation [7] -1.18% | Potency [8] | Potency [9] | Potency [10] | Potency [11] | Potency [12] | Potency [13] | Potency [14] | Potency [15] | Potency [16] | Potency [17] | Potency [18] | Potency [19] | outcome [20]

Clc1nc(Cl)nc(Cl)n1
inactive: outcome [1] | outcome [2] | outcome [3] | outcome [4] | outcome [5] | outcome [6] | caspase-3 activation [7] 1.31% | Potency [8] | Potency [9] | Potency [10] | Potency [11] | Potency [12] | Potency [13] | Potency [14] | Potency [15] | Potency [16] | Potency [17] | Potency [18] | Potency [19] | outcome [20]

CC(=O)[O-].CC(=O)[O-].O.O.O.[Pb+2]
inactive: outcome [1] | outcome [2] | outcome [3] | outcome [4] | outcome [5] | outcome [6] | caspase-3 activation [7] 0.731% and -2.95% | Potency [8] | Potency [9] | Potency [10] | Potency [11] | Potency [12] | Potency [13] | Potency [14] | Potency [15] | Potency [16] | Potency [17] | Potency [18] | Potency [19] | outcome [20]

CC(C)(C)C(=O)C(Oc1ccc(Cl)cc1)n1cncn1 (stereo unspecified)
inactive: outcome [20]

CCCC(=O)Cl
inactive: outcome [1] | outcome [2] | outcome [3] | outcome [4] | outcome [5] | outcome [6] | caspase-3 activation [7] 4.05% | Potency [8] | Potency [9] | Potency [10] | Potency [11] | Potency [12] | Potency [13] | Potency [14] | Potency [15] | Potency [16] | Potency [17] | Potency [18] | Potency [19] | outcome [20]

Nc1ccc(Br)cc1
inactive: outcome [1] | outcome [2] | outcome [3] | outcome [4] | outcome [5] | outcome [6] | caspase-3 activation [7] 0.277% | Potency [8] | Potency [9] | Potency [10] | Potency [11] | Potency [12] | Potency [13] | Potency [14] | Potency [15] | Potency [16] | Potency [17] | Potency [18] | Potency [19] | outcome [20]

CCCSC(=O)Cl
inactive: outcome [1] | outcome [2] | outcome [3] | outcome [4] | outcome [5] | outcome [6] | caspase-3 activation [7] -1.31% | Potency [8] | Potency [9] | Potency [10] | Potency [11] | Potency [12] | Potency [13] | Potency [14] | Potency [15] | Potency [16] | Potency [17] | Potency [18] | Potency [19] | outcome [20]

C=C(C)C#N
inactive: outcome [1] | outcome [2] | outcome [3] | outcome [4] | outcome [5] | outcome [6] | caspase-3 activation [7] -1.66% | Potency [8] | Potency [9] | Potency [10] | Potency [11] | Potency [12] | Potency [13] | Potency [14] | Potency [15] | Potency [16] | Potency [17] | Potency [18] | Potency [19] | outcome [20]

O=C(Cl)C(Cl)(Cl)Cl
inactive: outcome [1] | outcome [2] | outcome [3] | outcome [4] | outcome [5] | outcome [6] | caspase-3 activation [7] 0.525% | Potency [8] | Potency [9] | Potency [10] | Potency [11] | Potency [12] | Potency [13] | Potency [14] | Potency [15] | Potency [16] | Potency [17] | Potency [18] | Potency [19] | outcome [20]

Cc1ccc([N+](=O)[O-])cc1C
inactive: outcome [1] | outcome [2] | outcome [3] | outcome [4] | outcome [5] | outcome [6] | caspase-3 activation [7] -3.15% | Potency [8] | Potency [9] | Potency [10] | Potency [11] | Potency [12] | Potency [13] | Potency [14] | Potency [15] | Potency [16] | Potency [17] | Potency [18] | Potency [19] | outcome [20]

C1CCC2CCCCC2C1 (stereo unspecified)
inactive: outcome [1] | outcome [2] | outcome [3] | outcome [4] | outcome [5] | outcome [6] | caspase-3 activation [7] -0.192% | Potency [8] | Potency [9] | Potency [10] | Potency [11] | Potency [12] | Potency [13] | Potency [14] | Potency [15] | Potency [16] | Potency [17] | Potency [18] | Potency [19] | outcome [20]

CC(Cl)Cl
inactive: outcome [1] | outcome [2] | outcome [3] | outcome [4] | outcome [5] | outcome [6] | caspase-3 activation [7] -4.66% | Potency [8] | Potency [9] | Potency [10] | Potency [11] | Potency [12] | Potency [13] | Potency [14] | Potency [15] | Potency [16] | Potency [17] | Potency [18] | Potency [19] | outcome [20]
